Screening results: PubChem, National Center for Advancing Translational Sciences (NCATS)
A selection: hits, their analogues and other compounds. The true share with any hit is near 2.2%.
Nrf2 block: Nrf2 qHTS screen for inhibitors; A549 ARE-Fluc reporter, luciferase luminescence, 18-24 h; Potency, µM (series often up to 46 µM), without a hit: top-dose activity change, negative = inhibition, usual class: inhibitors; hit rate 2.1% among 360,000; AID 504444, 2011; further: on the % scale 0 is the no-effect control and ±100 the full control effect; nearly all actives have a fitted effect of over 60% in size
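Quantitative HTS in A549 cells stably bearing an antioxidant response element-firefly luciferase construct. Inhibition of Nrf2-driven transcription was scored by luminescence after 18-24 h of compound exposure at 37 °C.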
A549 tox: Nrf2 qHTS screen for inhibitors: counterscreen for cytotoxicity; Potency, µM (series often up to 46 µM), without a hit: at the highest dose activity change, negative = cytotoxicity, usual class: inhibitors; hit rate 0.16% among 390,000; A549 ARE-Fluc cells, CellTiter-Fluor viability, 18-24 h; further: on the % scale 0 is the no-effect control and ±100 the full control effect
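A549 ARE_Fluc cells in 5% FBS OPTI-MEM were exposed to compounds in concentration-response for 18-24 h at 37 deg C. Viability was read by CellTiter-Fluor fluorescence (Ex 405/Em 525) after 30 min, before the luciferase read.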
Pin1 inh: qHTS Assay to Find Inhibitors of Pin1. Peptidyl-prolyl cis-trans isomerase NIMA-interacting 1 (Homo sapiens), Q13526. Pin1 FP peptide displacement, HiFluor488, 10 min. Potency, µM (top dose mostly 115 µM), inactives show at the highest dose activity, negative = inhibition, actives largely listed as inhibitors. hit rate 0.009% among 390,000. AID 504891, 2011; active means well fitted inhibition curve with a large enough effect in the polarisation, with a control signal flat, not every such curve was filed as active; inconclusive means small, poorly fitted or top-dose-only effect, or effect the other way, or a change in a side signal; inactive means no such curve, though single readings can be large or run the other way; the % refers to the polarisation; further: on the % scale 0 is the no-effect control and ±100 the full control effect
Target sequence (Q13526 whole entry, looked up): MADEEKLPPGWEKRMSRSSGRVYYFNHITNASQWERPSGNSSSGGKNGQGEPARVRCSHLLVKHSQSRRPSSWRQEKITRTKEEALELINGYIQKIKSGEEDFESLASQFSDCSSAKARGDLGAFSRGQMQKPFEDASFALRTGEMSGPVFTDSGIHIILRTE
Nrf2 ARE act: qHTS of Nrf2 Activators; Potency, µM (highest dose often 46.1 µM), inactives show at the highest dose activation, actives largely listed as activators; AID 624171, 2012; AREc32 ARE-luciferase reporter (MCF7-derived line), luminescence, 24 h; hit rate 0.31% among 410,000; further: % of control where 0% means no effect; nearly all actives have a fitted effect of over 65% in size
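Cells of the AREc32 ARE-luciferase line are plated in OPTI-MEM containing 5% FBS and left overnight at 37 deg C. Compounds are pinned in, incubation continues 24 hr, and firefly luciferase signal is then measured.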
The depositor's hits bear a star; ? = inconclusive; . = not tested or not shown; ! = a repeat was not active; [ ] = dose if it differs, or a comment. Unless noted, the call rests on the fitted dose curve; in most records, active means well fitted curve in the direction sought with a large enough effect; inconclusive means small, poorly fitted or top-dose-only effect, or another doubt; inactive means no such curve, though single readings can be large; an effect the other way counts as inactive or inconclusive. Potency means the concentration at half of the fitted maximal effect.

SMILES	Nrf2 block	A549 tox	Pin1 inh	Nrf2 ARE act
O=C(Nc1ccc2nc(SCC(=O)N3CCOCC3)sc2c1)c1cccc(Cl)c1	23µM*	?	-2%	0%
CCN(C(=O)C(C)N1C(=O)/C(=C/c2ccco2)SC1=S)C1CCS(=O)(=O)C1 (stereo not given)	?	15µM*	?	25%
CCc1nc(N)nc(N)c1-c1ccc(Cl)c(N=[N+]=[N-])c1	?	-6%	-9%	3%
Nc1cc(-c2ccccc2)c[nH]c1=O	7.3µM*	5.8µM*	?	.
Cc1cc(C)c(S(=O)(=O)c2ccccc2)c(OC(=O)c2c(Cl)cc(Cl)cc2Cl)n1	16µM*	?	10%	3%
COc1ccc2cc(C(=O)N3CCN(Cc4ccc5c(c4)OCO5)CC3)[nH]c2c1	21µM*	-26%	-9%	3%
COc1ccccc1NC(=O)CN(C)S(=O)(=O)c1ccc2c(c1)c(=O)n(C)c(=O)n2C	16%	2%	0%	0%
Cc1ccc(C)c(Cn2c(-c3cccs3)nc3ccccc32)c1	23µM*	?	14%	7%
CC(=O)c1c(C)oc2ccc(NS(=O)(=O)c3ccc(C(C)C)cc3)cc12	13µM*	-4%	8%	4%
O=C(Nc1ccc(F)cc1F)c1cc2c(=O)n3ccccc3nc2s1	15%	-1%	-4%	5%
COc1ccc(Cn2c(C(=O)O)c(CNCc3ccc(OC)cc3OC)c3ccc(C)cc32)cc1	?	13µM*	7%	4%
CCCN(CCC)CCCNC(=O)c1cc2c(=O)oc3ccc(C)cc3c2s1	7%	-4%	2%	-1%
CC1CCCN(C(=O)c2ccc3c(=O)n(Cc4ccc5c(c4)OCO5)c(=S)[nH]c3c2)C1 (stereo not given)	26µM*	-20%	56%	0%
CCN(CC)C(=O)N1CCN(C(=O)N(CC)CC)CC1	2%	0%	-4%	-1%
CC(C)(C)OC(=O)[C@H](Cc1ccccc1)NC(=O)c1nc[nH]c1C(=O)NCc1ccccc1	-15%	-4%	1%	6%
CC(NC(=O)COC(=O)c1c[nH]c2ccccc12)c1ccccc1 (stereo not given)	21µM*	-17%	-2%	2%
COc1ccc(-n2nnnc2-c2ccccc2)cc1	12%	-17%	-4%	0%
Cc1cc2c(s1)c1cnn(Cc3ccc(-n4cncn4)cc3)c(=O)c1n2C	-25%	-1%	-1%	.
COc1ccc(/C=N/NC(=O)c2ccc(N(C)S(=O)(=O)c3ccccc3)cc2)c(OC)c1	3%	13%	3%	0%
COC(CNC(=O)c1ccc2nc(-c3ccccc3)c(-c3ccccc3)nc2c1)OC	16µM*	-15%	-1%	0%
CN(C)S(=O)(=O)Oc1ccsc1C(=O)Nc1ccc(Br)cc1	21µM*	?	-1%	11%
N#Cc1ccc(CN2CCN(C(=O)CC(NC(=O)c3ccccc3)c3ccccc3)CC2)cc1 (stereo not given)	-2%	1%	3%	9%
CC(CNC(=O)Cn1ncc2c3ccccc3n(Cc3cccc(Cl)c3)c2c1=O)c1ccccc1 (stereo not given)	?	-6%	?	0%
CCCN(CCC)C(=O)c1cc2c(=O)[nH]c3ccc(C)cc3c2s1	18µM*	-22%	17%	-1%
COC(=O)c1c(-c2ccc(S(C)(=O)=O)cc2)sc2cc(OC)ccc12	?	1%	-3%	3%
SMILES	Nrf2 block	A549 tox	Pin1 inh	Nrf2 ARE act
Cc1cc(C)nc(NS(=O)(=O)c2ccc(NC(=O)c3cccs3)cc2)n1	.	-4%	1%	1%
O=C(Nc1ccccc1F)c1ccc(Cn2nc(N3CCN(c4ccccc4)CC3)ccc2=O)o1	21µM*	-20%	5%	-1%
COc1ccc(N2CCN(c3oc(COc4ccccc4)nc3C#N)CC2)cc1	-19%	1%	22%	0%
CCC1CN(C(=O)N2CCC(C(=O)NCCc3cc(OC)ccc3OC)CC2)c2ccccc2O1 (stereo not given)	23µM*	-8%	5%	0%
Cc1ccc(NC(=O)OCC(F)(F)C(F)F)cc1NC(=O)OCC(F)(F)C(F)F	18µM*	.	-2%	2%
CCN(C1CCCCC1)S(=O)(=O)c1ccc(S(=O)(=O)NCc2ccncc2)cc1	8.2µM*	-2%	0%	-1%
Cc1cc(=O)[nH]c(N/N=C/c2ccccc2C(F)(F)F)n1	13%	-2%	-2%	3%
Cc1csc2c(N3CCN(C(=O)Nc4ccc(Cl)c(Cl)c4)CC3)ncnc12	21µM*	-16%	20%	3%
N#Cc1ccc(CN2CCN(C(=O)c3ccc(S(=O)(=O)NCc4ccco4)cc3)CC2)cc1	8.2µM*	?	-3%	11%
COc1ccc(CNc2ccc3c(c2)ncn3-c2ccccc2OC)cc1	18µM*	-30%	-1%	4%
O=C(Nc1ccc2nc(SCC(=O)N3CCCC3)sc2c1)c1cccc(Br)c1	18µM*	-27%	21%	5%
Cc1nc2ccccc2c2oc(C(=O)NCCCN3CC(C)CC(C)C3)cc12 (stereo not given)	3%	-11%	-4%	7%
Cc1sc(NC(=O)c2ccccc2F)c(CN2CCCCC2C)c1C (stereo not given)	?	-2%	9%	13µM*
O=C(CCc1ccccc1)NC(c1cccs1)c1cc(Cl)c2cccnc2c1O (stereo not given)	16µM*	?	13%	-1%
COc1ccc(Nc2ncnc3sccc23)cc1OC	?	3%	0%	0%
CCc1ccc(-c2cc(C(F)(F)F)n3nc(C(=O)Nc4cnn(Cc5ccc(C)cc5)c4)cc3n2)s1	8.2µM*	26µM*	33%	0%
Cc1ccc(NC(=O)c2ccc(C)cc2)cc1	?	-3%	-1%	-1%
O=C(Nc1c(Cl)cc([N+](=O)[O-])cc1Cl)c1cc(Cl)ccc1O	?	?	3%	.
O=[N+]([O-])C(/C=C(\Cl)[N+](=O)[O-])=C(N1CCCCC1)N1CCCCC1	-17%	23µM*	44%	7%[9.22 µM]
CCn1cc(C(=O)OCC(=O)Nc2cc(OC)cc(OC)c2)c(=O)c2ccc(C)nc21	14%	6%	-1%	0%
CC(=O)N1c2ccc(S(=O)(=O)NCCC(=O)Nc3ccc(OC(F)(F)F)cc3)cc2CC1C (stereo not given)	18µM*	-7%	2%	2%
COc1ccc(CNC(=O)C2CCN(C(=O)c3ccc(-n4ccc5ccccc54)s3)CC2)cc1	21µM*	-25%	22%	3%
Cc1ccccc1OCc1n(CC(=O)OC2CC(C)CCC2C(C)C)c2ccccc2[n+]1C (stereo not given)	18µM*!	-13%	-1%	-3%
Cc1ccc2[nH]c3c(NCc4ccccc4)ncnc3c2c1	5.2µM*	18µM*	?	4%
COC(=O)CN1C(=O)CSc2ccc(S(=O)(=O)Nc3c(C)cc(C)cc3C)cc21	13%	2%	-2%	-1%
O=C(NCCc1nc2ccccc2n1CCOc1ccc(Cl)cc1)C1CCCCC1	?	?	33%	.
Cc1cccc(N/C=C/c2onc(C)c2[N+](=O)[O-])c1	?	-5%	47%	?
